experiment: compound effects on lung adenocarcinoma cell viability – A549, calcein-AM fluorescence, 48 h, basal, profiling panel (AID 1162); settings: higher = more signal; note: test concentration not given here

SMILES	z-score
CN1C(=O)C2C=CC(C(O)C3CC=CCC3)N(N(c3ccccc3)c3ccccc3)C2C1=O (stereo unspecified)	-0.0631
N#Cc1ccc(NN2C(C(O)C(c3ccccc3)c3ccccc3)C=CC3C(=O)N(c4ccccc4)C(=O)C32)cc1 (stereo unspecified)	0.825
O=C1N[C@@H](Cc2ccccc2)C(=O)N2[C@@H]1C[C@@H](C(=O)O)[C@H]2c1cccc(OCCO)c1	0.432
COC(=O)[C@@]1(Cc2ccc(F)cc2)[C@H]2c3cc(C(=O)N(C)C)n(Cc4cc(F)c(F)c(F)c4)c3C[C@H]2CN1C(=O)c1ccccc1	-0.917
COc1ccc([Si](C)(C)[C@H]2[C@H](CC(=O)N3Cc4ccccc4C[C@H]3CO)O[C@@]3(C(=O)N(Cc4cccc(N5CCC5=O)c4)c4ccccc43)[C@@H]2C)cc1	0.0575
CC1CC/C=C\[C@H]2OC34C=CCN(C(C)(C)C)C(=O)[C@H]3N(CCO)C(=O)[C@@H]4C2C(=O)O1 (stereo partly specified)	-0.986
CC(C)=CCN[C@H](CO)c1ccccc1	-0.11
CC(C)C[C@@H]1NC(=O)[C@@H]2C[C@H](C(=O)NCc3ccc(F)cc3)[C@H](c3cccc(OCCO)c3)N2C1=O	1.21
COC(=O)[C@@]1(Cc2ccc(F)cc2)[C@H]2c3cc(C(=O)N4CCCC4)n(Cc4ccc(S(C)(=O)=O)cc4)c3C[C@H]2CN1C(=O)c1ccccc1	0.0676
Cc1ccc(S[C@]2(C(=O)NCCCN(C)C)CC(=O)N(Cc3cc(C(F)(F)F)cc(C(F)(F)F)c3)[C@@H]2c2ccc(CO)cc2I)cc1	0.0371
O=C1C[C@@](C(=O)NCCN2CCOCC2)(c2ccc([N+](=O)[O-])cc2)[C@@H](c2ccc(CO)cc2I)N1CC12CC3CC(CC(C3)C1)C2	-4.03
CCCC=C(CCC)[C@@H](NC(=O)c1cccs1)c1ccc(C(F)(F)F)cc1	-1.43
CCOC(=O)C[C@H]1[C@H](OC(=O)c2ccc(C(=O)c3ccccc3)cc2)[C@@H](NC(=O)c2ccccc2)c2cc(OCCCO)ccc2N1C(=O)c1ccc2ccccc2n1	0.29
COC(=O)[C@@]1(CCC(=O)OC(C)(C)C)N=C(c2ccc(OCCCO)cc2)O[C@H]1c1ccccc1N=[N+]=[N-]	-1.99
CCOC(=O)C[C@H]1[C@H](OC(=O)c2cc3ccccc3oc2=O)[C@@H](NC(=O)c2ccccc2)c2cc(OCCCO)ccc2N1C(=O)c1ccc2ccccc2n1	0.282
C=CCNC(=O)[C@@H]1[C@H]2C(=O)O[C@H](c3ccccc3)[C@H](c3ccccc3)N2[C@H](c2ccc(O)cc2)[C@@]12C(=O)N(C(=O)OCCOC)c1ccc(C#CCNC(N)=O)cc12	0.978
C=CCNC(=O)[C@H]1[C@@H]2C(=O)O[C@@H](c3ccccc3)[C@@H](c3ccccc3)N2[C@@H](c2ccccc2OCCO)[C@]12C(=O)Nc1ccc(C#CCC(C(=O)OC)C(=O)OC)cc12	0.246
CCOC(=O)C1=CC[C@@H](c2ccccc2)N(S(=O)(=O)c2ccc(C)cc2)[C@H]1c1ccccc1C	-1.42
O=C1O[C@H](c2ccccc2)[C@H](c2ccccc2)N2[C@H]1[C@@H](C(=O)N1CCCCCCC1)[C@]1(C(=O)Nc3ccc(C#CCCO)cc31)[C@H]2c1ccccc1OCCO	0.405
C=C(C(=O)CC[C@@H](OC(=O)c1cccnc1)c1ccccc1OCCO)C(C)C	-0.125
O=C1C2C=CC(C(O)Cc3ccccc3)N(n3cnnc3)C2C(=O)N1Cc1ccccc1 (stereo unspecified)	-0.182
O=C1[C@@]23C=C(Br)[C@H](C[C@@H]2CCOC3)[C@@]12CO2	0.845
COC(=O)[C@@]1(Cc2ccc(OC)cc2)[C@H]2c3cc(C(=O)N(C)C)n(C)c3C[C@H]2CN1C(=O)c1ccccc1	-1.37
COCCOC(=O)N1C(=O)[C@@]2(c3cc(C#CCNC(N)=O)ccc31)[C@H](C(=O)N1CCN(c3ncccn3)CC1)[C@H]1C(=O)O[C@H](c3ccccc3)[C@H](c3ccccc3)N1[C@@H]2c1ccc(OCCO)cc1	0.572
COCCCNC(=O)[C@@H]1c2ccccc2C(=O)N(Cc2ccccc2Cl)[C@H]1c1ccc(CO)cc1	0.897
C=CC[C@]1(C(=O)NCCCOC)N=C(c2ccc(OCCCO)cc2)O[C@H]1c1ccccc1CN=[N+]=[N-]	0.566

— PubChem BioAssay
